Measured values taken from the supplement of paper PMC10849652.
Targets with a hit are over-represented here; the source holds about 7,900 in all. About 0.6% of all pairs of compound and target were hits.

Tests used:
Assay in all cases: log2 fold change, soluble protein after heating vs DMSO (PISA); higher = thermal stabilisation; K562 cells, 10 uM, 30 min; active = over 0.2 and 3.5 SD of the protein, either way, in both replicates (recomputed)
[1] = compound: CS(=O)(=O)c1ccc(-c2cnc(N)c(C(=O)Nc3ccccc3)n2)cc1
Method in brief: (§1)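 K562 cells at 2×10^6 cells/mL were treated for 30 min with 10 μM compound, and aliquots were heated for 3 min over 48°C-58°C before pooling. Extraction used PBS with 0.5% NP-40 at 4°C, and soluble protein was the supernatant after 21,000xg for 90 min, measured by TMTpro 16plex LC-MS/MS with channel sums equalised. Thermal stability values, relative to control samples and from duplicates, are log2 fold changes.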

[2] = compound: C[C@@H](Oc1cc(-c2cnn(C3CCNCC3)c2)cnc1N)c1c(Cl)ccc(F)c1Cl [crizotinib]
Method in brief: as §1

[3] = compound: C[C@@H]1COCCN1C2=NC(=NC(=C2)C3(CC3)S(=O)(=O)C)C4=C5C=CNC5=CC=C4
Method in brief: as §1

[4] = compound: C[C@H](C1=CC=C(C=C1)C(=O)NC2=C3C=CNC3=NC=C2)N
Method in brief: as §1

[5] = compound: C[C@H](Nc1ncnc2nc[nH]c12)c1cc2cccc(Cl)c2c(=O)n1-c1ccccc1 [duvelisib]
Method in brief: as §1

[6] = compound: Cc1cc(Nc2cc(CN3CCOCC3)c3nc(C)c(Cc4ccc(Cl)cc4F)n3n2)n[nH]1 [gandotinib]
Method in brief: as §1

[7] = compound: Cc1cc(Nc2cc(N3CCN(C)CC3)nc(Sc3ccc(NC(=O)C4CC4)cc3)n2)n[nH]1 [tozasertib]
Method in brief: as §1

[8] = compound: Cc1cc(SCc2sc(-c3ccc(C(F)(F)F)cc3)nc2C)ccc1OCC(=O)O
Method in brief: as §1

[9] = compound: Cc1ccc(-n2nc(C(C)(C)C)cc2NC(=O)Nc2ccc(OCCN3CCOCC3)c3ccccc23)cc1 [doramapimod]
Method in brief: as §1

[10] = compound: Cc1ccc(C(=O)N(CCCN)[C@@H](c2nc3cc(Cl)ccc3c(=O)n2Cc2ccccc2)C(C)C)cc1 [ispinesib]
Method in brief: as §1

Measured: log2 fold change

NUCKS1 (UniProt Q9H1E3)
UniProt Q9H1E3, sequence (Q9H1E3 whole entry, looked up): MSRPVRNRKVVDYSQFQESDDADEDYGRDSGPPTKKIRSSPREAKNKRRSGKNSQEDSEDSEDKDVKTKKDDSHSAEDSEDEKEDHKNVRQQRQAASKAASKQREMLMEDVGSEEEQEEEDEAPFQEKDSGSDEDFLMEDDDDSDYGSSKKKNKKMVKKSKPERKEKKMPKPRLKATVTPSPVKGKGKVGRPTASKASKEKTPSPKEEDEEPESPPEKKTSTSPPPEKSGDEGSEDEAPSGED
inactive: [1] -0.147 | [3] -0.133 | [4] 0.029 | [5] 0.005 | [6] 0.001 | [7] -0.064 | [8] -0.089 | [9] -0.03 | [10] 0.168
active: [2] 0.274

NAT14 (UniProt Q8WUY8)
inactive: [1] 0.006 | [2] -0.228 | [3] -0.019 | [4] -0.119 | [5] 0.03 | [7] -0.063 | [8] 0 | [9] -0.02
active: [10] -0.418

MT-ND1 (UniProt P03886)
inactive: [1] -0.011 | [2] -0.179 | [3] 0.287 | [4] -0.039 | [5] 0.241 | [7] 0.105 | [8] -0.081 | [9] 0.056 | [10] 0.178

NUP210 (UniProt Q8TEM1)
active: [2] -0.235 | [10] -0.351
inactive: [1] -0.039 | [3] 0.005 | [4] -0.006 | [5] -0.002 | [6] -0.083 | [7] -0.054 | [8] 0.047 | [9] 0.002

NECTIN2 isoform 2 (UniProt Q92692)
inactive: [1] -0.059 | [2] 0.062 | [3] -0.2 | [5] -0.248 | [6] -0.206 | [8] -0.149 | [9] -0.086 | [10] 0.198

MYLK (UniProt Q15746)
UniProt Q15746, sequence (Q15746 whole entry, looked up): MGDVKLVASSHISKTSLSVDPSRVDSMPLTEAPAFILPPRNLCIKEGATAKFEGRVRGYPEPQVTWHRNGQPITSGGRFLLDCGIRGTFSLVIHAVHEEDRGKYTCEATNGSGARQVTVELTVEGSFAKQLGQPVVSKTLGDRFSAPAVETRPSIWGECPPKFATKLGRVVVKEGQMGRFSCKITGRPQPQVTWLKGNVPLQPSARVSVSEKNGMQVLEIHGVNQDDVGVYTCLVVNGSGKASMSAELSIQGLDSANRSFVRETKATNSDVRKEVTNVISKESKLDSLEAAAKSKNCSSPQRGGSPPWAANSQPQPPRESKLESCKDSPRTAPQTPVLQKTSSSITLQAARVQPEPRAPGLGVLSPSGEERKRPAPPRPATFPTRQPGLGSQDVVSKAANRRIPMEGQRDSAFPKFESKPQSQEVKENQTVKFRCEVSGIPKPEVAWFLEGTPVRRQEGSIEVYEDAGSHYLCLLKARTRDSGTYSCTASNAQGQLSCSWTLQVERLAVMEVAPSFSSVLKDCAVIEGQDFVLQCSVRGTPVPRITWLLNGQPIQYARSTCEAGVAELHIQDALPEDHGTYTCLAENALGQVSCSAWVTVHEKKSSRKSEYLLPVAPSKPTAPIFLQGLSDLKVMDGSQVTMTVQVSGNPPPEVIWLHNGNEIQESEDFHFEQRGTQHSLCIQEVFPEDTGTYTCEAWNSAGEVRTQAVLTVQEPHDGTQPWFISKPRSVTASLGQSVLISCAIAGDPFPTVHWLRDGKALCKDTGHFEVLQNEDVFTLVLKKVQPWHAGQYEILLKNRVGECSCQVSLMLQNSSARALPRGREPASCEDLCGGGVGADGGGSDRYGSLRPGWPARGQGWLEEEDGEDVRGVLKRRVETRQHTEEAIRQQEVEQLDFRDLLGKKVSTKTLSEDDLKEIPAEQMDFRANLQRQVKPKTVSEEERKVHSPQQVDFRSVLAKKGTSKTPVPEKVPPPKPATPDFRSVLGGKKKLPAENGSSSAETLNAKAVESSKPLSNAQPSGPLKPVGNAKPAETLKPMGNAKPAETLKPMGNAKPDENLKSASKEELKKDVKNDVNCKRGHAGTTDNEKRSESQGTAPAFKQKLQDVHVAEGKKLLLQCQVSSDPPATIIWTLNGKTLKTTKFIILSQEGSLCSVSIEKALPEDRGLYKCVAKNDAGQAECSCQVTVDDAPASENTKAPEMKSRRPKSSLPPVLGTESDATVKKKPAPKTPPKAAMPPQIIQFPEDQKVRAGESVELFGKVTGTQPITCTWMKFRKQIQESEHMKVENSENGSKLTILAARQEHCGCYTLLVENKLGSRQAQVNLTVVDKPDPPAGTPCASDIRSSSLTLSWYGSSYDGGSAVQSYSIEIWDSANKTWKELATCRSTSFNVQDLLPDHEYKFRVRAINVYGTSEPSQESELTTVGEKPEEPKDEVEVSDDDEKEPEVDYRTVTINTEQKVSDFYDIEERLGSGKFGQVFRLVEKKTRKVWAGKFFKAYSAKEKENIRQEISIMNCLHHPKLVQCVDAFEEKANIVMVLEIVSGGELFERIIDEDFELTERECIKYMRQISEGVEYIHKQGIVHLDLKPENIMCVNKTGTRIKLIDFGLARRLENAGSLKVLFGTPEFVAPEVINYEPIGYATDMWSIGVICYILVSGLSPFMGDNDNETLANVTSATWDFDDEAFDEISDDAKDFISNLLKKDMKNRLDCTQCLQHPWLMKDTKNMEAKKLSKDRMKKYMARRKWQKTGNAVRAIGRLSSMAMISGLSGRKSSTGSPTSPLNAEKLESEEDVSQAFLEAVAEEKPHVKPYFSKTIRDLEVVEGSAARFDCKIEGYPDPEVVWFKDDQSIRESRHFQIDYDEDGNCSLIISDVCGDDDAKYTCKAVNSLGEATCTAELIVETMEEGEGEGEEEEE
inactive: [1] 0.279 | [2] 0.027 | [4] 0.107 | [5] 0.009 | [6] -0.018 | [7] 0.327 | [8] 0.04 | [10] -0.054
active: [9] 1.42

NDUFB1 (UniProt O75438)
UniProt O75438, sequence (O75438 whole entry, looked up): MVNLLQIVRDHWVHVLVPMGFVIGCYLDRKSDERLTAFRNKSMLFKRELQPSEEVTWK
inactive: [1] 0.06 | [2] 0.019 | [3] 0.105 | [4] 0.044 | [6] -0.27 | [7] 0.001 | [9] -0.044

NAA11 (UniProt Q9BSU3)
inactive: [1] 0.027 | [2] -0.065 | [3] 0.006 | [4] 0.086 | [5] -0.015 | [7] 0.007 | [8] 0.114 | [9] -0.037 | [10] -0.009

NUDT7 (UniProt P0C024)
inactive: [1] 0.03 | [2] 0.004 | [3] 0.248 | [6] -0.23 | [7] 0.165 | [9] 0.011 | [10] -0.157

OSTC (UniProt Q9NRP0)
UniProt Q9NRP0, sequence (Q9NRP0 whole entry, looked up): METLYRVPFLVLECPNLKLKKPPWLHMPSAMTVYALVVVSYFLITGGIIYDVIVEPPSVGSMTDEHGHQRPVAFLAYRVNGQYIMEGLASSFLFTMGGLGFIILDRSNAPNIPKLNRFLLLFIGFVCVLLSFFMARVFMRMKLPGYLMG
inactive: [1] 0.044 | [2] -0.047 | [3] 0.132 | [4] -0.089 | [5] 0.041 | [6] -0.112 | [7] -0.001 | [8] -0.042 | [9] 0.028 | [10] -0.117

NDUFA4 (UniProt O00483)
inactive: [1] -0.045 | [2] 0.138 | [3] 0.162 | [4] -0.055 | [5] 0.142 | [6] -0.099 | [7] 0.025 | [8] 0.022 | [9] 0.034 | [10] 0.204

PAFAH1B3 (UniProt Q15102)
inactive: [1] 0.059 | [2] 0.041 | [3] 0.165 | [4] -0.039 | [5] 0.123 | [6] -0.062 | [7] -0.035 | [8] 0.031 | [9] -0.009 | [10] 0.014

MPHOSPH8 isoform 2 (UniProt Q99549)
inactive: [1] -0.068 | [2] -0.036 | [3] -0.05 | [4] 0.045 | [5] -0.006 | [7] 0.04 | [8] -0.018 | [9] 0.059 | [10] 0.18

MSL1 (UniProt Q68DK7)
UniProt Q68DK7, sequence (Q68DK7 whole entry, looked up): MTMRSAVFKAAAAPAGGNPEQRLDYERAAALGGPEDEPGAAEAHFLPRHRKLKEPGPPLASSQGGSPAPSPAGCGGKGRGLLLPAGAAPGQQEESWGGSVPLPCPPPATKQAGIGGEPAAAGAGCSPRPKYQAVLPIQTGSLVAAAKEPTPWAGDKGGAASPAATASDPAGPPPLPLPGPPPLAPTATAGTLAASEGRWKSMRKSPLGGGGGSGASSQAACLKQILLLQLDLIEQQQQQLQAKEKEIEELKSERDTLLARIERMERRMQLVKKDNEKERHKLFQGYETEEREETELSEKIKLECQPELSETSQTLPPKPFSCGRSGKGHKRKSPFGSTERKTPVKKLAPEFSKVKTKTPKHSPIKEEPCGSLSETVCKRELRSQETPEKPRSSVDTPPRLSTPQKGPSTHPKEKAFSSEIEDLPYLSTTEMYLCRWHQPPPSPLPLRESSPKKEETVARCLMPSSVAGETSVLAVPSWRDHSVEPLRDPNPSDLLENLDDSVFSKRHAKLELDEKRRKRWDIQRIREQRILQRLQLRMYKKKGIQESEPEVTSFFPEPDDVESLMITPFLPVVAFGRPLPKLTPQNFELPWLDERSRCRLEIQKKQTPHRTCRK
inactive: [1] 0.092 | [2] 0 | [3] 0.049 | [5] 0.195 | [6] 0.31 | [8] -0.162 | [9] -0.054 | [10] -0.078

MYH10 isoform 3 (UniProt P35580)
inactive: [1] -0.013 | [2] -0.038 | [3] 0.056 | [4] -0.026 | [5] 0.023 | [6] -0.004 | [7] -0.009 | [8] 0.013 | [9] 0.009 | [10] 0.01

MRFAP1 (UniProt Q9Y605)
inactive: [1] -0.066 | [2] -0.142 | [4] -0.048 | [5] 0.072 | [6] -0.014 | [7] 0.027 | [8] -0.023 | [9] 0.045 | [10] 0.016

NA, A0A1W2PSA9
inactive: [4] 0.041 | [5] 0.311 | [6] 0.403 | [7] -0.062 | [8] -0.371 | [10] -0.059

MITF (UniProt O75030)
inactive: [1] 0.026 | [2] -0.137 | [6] -0.13 | [9] 0.006

OGFOD2 (UniProt Q6N063)
inactive: [2] 0.04 | [3] 0.042 | [4] -0.058 | [5] 0.035 | [6] 0.278 | [7] 0.003 | [8] 0.034 | [9] 0.042 | [10] -0.032

MTHFD1, A0A384N5Y3
MTHFD1, A0A384N5Y3, sequence (A0A384N5Y3 whole entry, looked up): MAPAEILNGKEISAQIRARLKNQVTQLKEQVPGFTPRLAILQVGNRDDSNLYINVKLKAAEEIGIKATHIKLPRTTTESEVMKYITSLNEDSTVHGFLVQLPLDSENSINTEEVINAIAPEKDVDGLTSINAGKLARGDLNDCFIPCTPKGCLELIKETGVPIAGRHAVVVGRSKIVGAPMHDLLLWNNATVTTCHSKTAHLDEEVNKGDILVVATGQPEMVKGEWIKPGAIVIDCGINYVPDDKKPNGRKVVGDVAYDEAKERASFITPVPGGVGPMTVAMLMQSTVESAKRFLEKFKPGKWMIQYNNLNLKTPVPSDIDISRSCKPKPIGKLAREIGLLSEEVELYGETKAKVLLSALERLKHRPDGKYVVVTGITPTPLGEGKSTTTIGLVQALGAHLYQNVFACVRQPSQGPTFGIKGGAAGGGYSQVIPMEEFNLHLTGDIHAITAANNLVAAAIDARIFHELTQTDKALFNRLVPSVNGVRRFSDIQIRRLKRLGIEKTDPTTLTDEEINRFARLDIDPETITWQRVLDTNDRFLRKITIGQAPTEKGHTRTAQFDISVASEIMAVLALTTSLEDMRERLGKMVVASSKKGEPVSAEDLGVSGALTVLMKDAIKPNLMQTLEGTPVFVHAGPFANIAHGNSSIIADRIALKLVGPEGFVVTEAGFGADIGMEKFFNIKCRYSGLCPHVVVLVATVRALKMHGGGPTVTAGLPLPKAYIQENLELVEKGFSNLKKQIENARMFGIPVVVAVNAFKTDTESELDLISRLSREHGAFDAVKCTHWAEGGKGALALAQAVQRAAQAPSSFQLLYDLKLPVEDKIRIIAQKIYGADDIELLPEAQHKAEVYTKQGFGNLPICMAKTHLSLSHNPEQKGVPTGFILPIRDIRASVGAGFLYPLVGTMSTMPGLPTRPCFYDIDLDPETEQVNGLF
inactive: [1] 0.109 | [3] 0.117 | [4] -0.008 | [5] 0.108 | [6] -0.036 | [7] -0.11 | [8] 0.081 | [10] -0.082

NA, A0A2R8Y3M9
inactive: [1] -0.084 | [2] 0.013 | [4] -0.011 | [5] -0.299 | [6] -0.099 | [8] -0.107 | [9] -0.008 | [10] -0.125

NELFCD (UniProt Q8IXH7)
inactive: [2] 0.349 | [3] 0.145 | [4] 0.006 | [5] 0.13 | [6] -0.327 | [8] 0.249 | [9] 0.025

MT-ND2 (UniProt P03891)
UniProt P03891, sequence (P03891 whole entry, looked up): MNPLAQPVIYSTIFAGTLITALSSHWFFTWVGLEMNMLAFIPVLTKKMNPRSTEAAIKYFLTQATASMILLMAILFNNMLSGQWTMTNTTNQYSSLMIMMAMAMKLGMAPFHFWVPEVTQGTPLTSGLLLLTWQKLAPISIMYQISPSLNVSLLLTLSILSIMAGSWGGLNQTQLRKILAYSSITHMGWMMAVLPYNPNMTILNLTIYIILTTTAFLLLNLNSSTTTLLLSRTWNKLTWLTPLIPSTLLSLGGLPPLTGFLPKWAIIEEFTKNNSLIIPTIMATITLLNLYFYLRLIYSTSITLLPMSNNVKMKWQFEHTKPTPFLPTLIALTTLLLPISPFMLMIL
inactive: [2] 0.096 | [4] -0.028 | [5] 0.177 | [6] -0.064 | [7] 0.07 | [8] 0.101 | [9] -0.141 | [10] 0.336

OSBPL2 (UniProt Q9H1P3)
inactive: [4] 0.124

NKAP (UniProt Q8N5F7)
inactive: [2] -0.113 | [3] -0.118 | [4] 0.013 | [5] 0.016 | [6] 0.041 | [7] 0.039 | [8] -0.034 | [9] 0.042 | [10] 0.001

NOLC1 isoform 3 (UniProt Q14978)
inactive: [4] -0.305

NMU (UniProt P48645)
inactive: [2] 0.025 | [3] -0.445 | [4] -0.026 | [5] -0.001 | [6] -0.159 | [7] -0.092 | [8] 0.127 | [9] -0.04 | [10] -0.186

MMADHC (UniProt Q9H3L0)
inactive: [2] 0.065 | [4] 0.093 | [5] 0.007 | [6] -0.087 | [7] -0.001 | [8] 0.084 | [9] 0.099 | [10] -0.038

NRGN (UniProt Q92686)
inactive: [2] 0.241 | [3] 0.043 | [9] -0.282 | [10] 0
active: [6] 0.891

PAFAH2 (UniProt Q99487)
inactive: [1] 0.005 | [2] 0.029 | [4] 0.08 | [5] 0.215 | [7] -0.011 | [8] -0.057 | [9] 0.053 | [10] -0.044

NA, A0A494C071
active: [2] -0.887
inactive: [3] 0.137 | [4] 0.043 | [5] 0.007 | [6] -0.352 | [7] -0.152 | [8] -0.102 | [9] 0.104

MSANTD2 (UniProt Q6P1R3)
UniProt Q6P1R3, sequence (Q6P1R3 whole entry, looked up): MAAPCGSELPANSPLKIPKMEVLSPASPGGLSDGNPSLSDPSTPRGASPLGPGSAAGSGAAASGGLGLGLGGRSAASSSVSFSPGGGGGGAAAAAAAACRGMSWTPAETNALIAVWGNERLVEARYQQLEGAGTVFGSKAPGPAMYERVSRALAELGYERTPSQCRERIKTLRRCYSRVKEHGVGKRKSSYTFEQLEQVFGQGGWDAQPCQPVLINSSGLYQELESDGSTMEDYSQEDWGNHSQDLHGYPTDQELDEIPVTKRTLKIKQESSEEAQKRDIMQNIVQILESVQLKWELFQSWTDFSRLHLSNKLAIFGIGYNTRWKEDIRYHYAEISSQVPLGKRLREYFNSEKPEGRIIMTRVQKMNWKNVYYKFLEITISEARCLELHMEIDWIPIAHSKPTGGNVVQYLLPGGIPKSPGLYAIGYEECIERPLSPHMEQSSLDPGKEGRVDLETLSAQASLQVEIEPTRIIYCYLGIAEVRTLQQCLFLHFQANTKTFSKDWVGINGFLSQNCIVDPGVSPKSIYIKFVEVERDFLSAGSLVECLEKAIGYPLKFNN
inactive: [1] 0.295 | [3] 0.089 | [5] 0.019 | [7] 0.064 | [8] 0.039

NUDT6 (UniProt P53370)
inactive: [2] 0.069 | [3] 0.122 | [4] 0.6 | [5] 0.019 | [7] -0.036 | [8] -0.094 | [9] -0.127 | [10] -0.097

NFYB (UniProt P25208)
UniProt P25208, sequence (P25208 whole entry, looked up): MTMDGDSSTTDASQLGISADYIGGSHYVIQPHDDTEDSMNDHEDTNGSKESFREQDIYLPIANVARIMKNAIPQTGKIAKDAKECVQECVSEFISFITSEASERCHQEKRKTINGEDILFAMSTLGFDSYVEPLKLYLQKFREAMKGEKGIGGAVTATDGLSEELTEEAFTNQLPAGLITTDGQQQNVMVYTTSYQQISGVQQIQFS
inactive: [1] -0.004 | [2] 0.069 | [4] -0.084 | [5] -0.123 | [6] 0.011 | [7] 0.085 | [8] -0.124 | [9] -0.028 | [10] 0.168

MYSM1 (UniProt Q5VVJ2)
inactive: [1] 0.067 | [2] -0.091 | [9] -0.045 | [10] 0.128

NCBP2AS2 (UniProt Q69YL0)
inactive: [1] -0.092 | [4] -0.027 | [5] 0.037 | [6] -0.064 | [7] -0.034 | [8] 0.044
active: [10] -0.48

MYH16 (UniProt Q9H6N6)
inactive: [1] -0.33 | [2] -0.097 | [4] -0.012 | [6] -0.279 | [7] -0.027 | [9] 0.399

MYO19 (UniProt Q96H55)
inactive: [2] 0.047 | [3] -0.215 | [4] 0.491 | [5] -0.07 | [6] -0.081 | [8] 0.158 | [9] 0.066 | [10] -0.065
